{"source": "PubChem BioAssay (Tox21)", "note": "Inconclusive results are not listed. A number with no mark means an inactive call. Activity calls are given as the source filed them. The call rests on the fitted dose curve; in most records, active means well fitted activation curve with a large enough effect in the signal ratio in the repeat runs (not every such curve was filed as active); inconclusive means weak or mixed curves; inactive means flat fitted curve, though single readings scatter; the % refers to the signal ratio. On the % scale 0 is the no-effect control and ±100 the full control effect."}
{"assay": "qHTS assay to identify small molecule agonists of H2AX (AID 1224845)", "conditions": "CHO-K1 phospho-H2AX Ser139 HTRF, 3 h; series mostly up to 154 µM; activation (H2AX phosphorylation): at the top concentration", "summary_of_the_method": "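Phospho-H2AX Ser139 measured by HTRF (ex 320 nm; em 665 and 620 nm) after 24 hr antibody incubation. Compounds, 15 concentrations, 0.76% DMSO, were applied to CHO-K1 cells for 3hr at 37C before lysis.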"}
{"smiles": "CCOC(C(=O)OCCN(C)C)(c1ccccc1)c1ccccc1", "activation (H2AX phosphorylation)": "-7.29% [at 70.9 µM]"}
{"smiles": "CC1(C)CC(=O)CC(C)(C)N1[O]", "activation (H2AX phosphorylation)": "0.0706%"}
{"smiles": "CCC[N+](CCC)(CCC)CCC", "activation (H2AX phosphorylation)": "-0.109%"}
{"smiles": "Nc1cc(Cl)cc(C(=O)O)c1Cl", "Potency": "inactive"}
{"smiles": "C[C@H]1[C@@H]2Cc3ccc(O)cc3[C@@]1(C)CCN2C", "activation (H2AX phosphorylation)": "-4.44% [at 401 µM]"}
{"smiles": "CCCCCCCCCCCCN(C)C", "activation (H2AX phosphorylation)": "-0.346%"}
{"smiles": "CC(C)(C)NCC(O)c1ccccc1Cl", "note": "(stereo not given)", "activation (H2AX phosphorylation)": "-2.02% [at 70.9 µM]"}
{"smiles": "COc1cc(C[C@@H](C)N)c(OC)cc1Br", "activation (H2AX phosphorylation)": "0.0844%"}
{"smiles": "CCCCNC(=O)OCC#CI", "activation (H2AX phosphorylation)": "13%"}
{"smiles": "CC(C)CCCCCCCOC(=O)c1ccccc1C(=O)OCCCCCCCC(C)C", "activation (H2AX phosphorylation)": "-0.274%"}
{"smiles": "C1CS1", "activation (H2AX phosphorylation)": "-1.28%"}
{"assay": "qHTS assay to identify small molecule agonists of the hypoxia (HIF-1) signaling pathway (AID 1224846)", "conditions": "HRE-bla ME-180 cells, beta-lactamase ratio, 17 h; series mostly up to 76.8 µM; activation: at the top concentration", "summary_of_the_method": "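ME-180 HRE-bla reporter cells; compounds in DMSO, 17 h at 37C; read-out beta-lactamase via CCF4-AM FRET.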"}
{"smiles": "CCCCCl", "activation": "0.222%"}
{"smiles": "CC(C)(C)NCC(O)c1cc(Cl)c(N)c(C(F)(F)F)c1", "note": "(stereo not given)", "activation": "0.0224% [at 35.5 µM]"}
{"smiles": "O=C(Cc1ccccc1)OCCc1ccccc1", "activation": "1.12%"}
{"smiles": "N#CC(C#N)=C(C#N)C#N", "activation": "-0.983%"}
{"smiles": "O=C(O)COc1cc(Cl)c(Cl)cc1Cl", "outcome": "inactive"}
{"smiles": "CCCC(C)(COC(N)=O)COC(=O)NC(C)C", "note": "(stereo not given)", "outcome": "inactive"}
{"smiles": "CN1CC[C@]23c4c5ccc(O)c4O[C@H]2[C@@H](O)C=C[C@H]3[C@H]1C5", "activation": "-0.224%"}
{"smiles": "CCOP(=S)(S)OCC", "activation": "0.0692%"}
{"smiles": "C=CCc1ccccc1O", "activation": "-0.482%"}
{"smiles": "CC(C)(C)OOC(C)(C)CCC(C)(C)OOC(C)(C)C", "activation": "-1.25%"}
{"smiles": "O=S(=O)(c1ccccc1)c1ccccc1", "activation": "0.199%"}
{"smiles": "Nc1c(Br)cc(Br)c2c1C(=O)c1ccccc1C2=O", "activation": "0.237% [at 15.8 µM]"}
{"smiles": "COc1cc(CC(C)N)c(OC)cc1Br", "note": "(stereo not given)", "activation": "0.799%"}
{"smiles": "O=C(O)c1ccc(=O)[nH]c1", "activation": "-1.11% [at 35.5 µM]"}
{"smiles": "CCNC(=O)NC(=O)/C(C#N)=N/OC", "activation": "0.0253%"}
{"smiles": "C=CCOCC1CO1", "note": "(stereo not given)", "activation": "-0.324%"}
{"smiles": "CCCSP(=S)(OCC)Oc1ccc(SC)cc1", "note": "(stereo not given)", "activation": "0.742%"}
{"smiles": "CCOP(=S)(OCC)Oc1ccc(S(C)=O)cc1", "note": "(stereo not given)", "activation": "-1.04%"}
{"smiles": "C=C(C)C(=O)OCCCCOC(=O)C(=C)C", "activation": "1.12%"}
{"smiles": "C=C(Cl)Cl", "activation": "-0.279%"}
{"smiles": "Clc1ccc(Cl)c(Cl)c1", "outcome": "inactive"}
{"smiles": "NNCCO", "activation": "-1.27%"}
{"smiles": "O=C(N[C@H]1CN2CCC1CC2)c1ccc2c(c1)OCCO2", "activation": "-0.474%"}
{"smiles": "ClCc1ccccc1Cl", "activation": "-0.911%"}
{"smiles": "Nc1ccccc1C(=O)OCCc1ccccc1", "activation": "2.19%"}
{"smiles": "O=C=NC1CCCCC1", "activation": "-1.51%"}
{"smiles": "c1ccc2c(c1)sc1ccccc12", "outcome": "inactive"}
{"smiles": "N#CC1(N=NC2(C#N)CCCCC2)CCCCC1", "activation": "-0.606%"}
{"smiles": "CCOC(C(=O)OCCN(C)C)(c1ccccc1)c1ccccc1", "activation": "3.98% [at 35.5 µM]"}
{"smiles": "CC1(C)CC(=O)CC(C)(C)N1[O]", "activation": "-1.06%"}
{"smiles": "CCC[N+](CCC)(CCC)CCC", "activation": "-0.532%"}
{"smiles": "Nc1cc(Cl)cc(C(=O)O)c1Cl", "outcome": "inactive"}
{"smiles": "C[C@H]1[C@@H]2Cc3ccc(O)cc3[C@@]1(C)CCN2C", "activation": "0.336% [at 199 µM]"}
{"smiles": "CCCCCCCCCCCCN(C)C", "activation": "0.265%"}
{"smiles": "CC(C)(C)NCC(O)c1ccccc1Cl", "note": "(stereo not given)", "activation": "-0.314% [at 35.5 µM]"}
{"smiles": "COc1cc(C[C@@H](C)N)c(OC)cc1Br", "activation": "0.382%"}
{"smiles": "CCCCNC(=O)OCC#CI", "activation": "0.846%"}
{"smiles": "CC(C)CCCCCCCOC(=O)c1ccccc1C(=O)OCCCCCCCC(C)C", "activation": "0.0446%"}
{"smiles": "C1CS1", "activation": "-0.636%"}
